Laboratory results: PubChem BioAssay (NCATS)
Where “and” joins values, the source holds several entries; their conditions need not be identical. Identical values can stand only once. Inconclusive results are not listed. Entries that show only a call come without a potency. Values without a mark were called inactive. Calls of active or inactive are those of the source. The call rests on the fitted dose curve; in most records, active means well fitted curve in the direction sought with a large enough effect; inconclusive means small, poorly fitted or top-dose-only effect, or another doubt; inactive means no such curve, though single readings can be large; an effect the other way counts as inactive or inconclusive. Square brackets hold non-standard residues; d marks the D form. Peptide text beside a SMILES is read from it. ξ: configuration not given here. ξLac(3-iPr) = CC(C)CC(O)C(=O)O; NMeV = CN[CH](C(=O)O)C(C)C; βAla = NCCC(=O)O

How the values were obtained:
[1] = biological target: Cellular tumor antigen p53 (Homo sapiens) (UniProt P04637); assay: Primary qHTS for small molecule compounds that upregulate eGFP-tagged delta133p53alpha (in N-terminal) cells. (AID 2060322); settings: NCI-H358 eGFP-delta133p53alpha fluorescence, 24 h; activation: stronger effect = higher value; further: nearly all actives have a fitted effect of over 75% in size; further: potency means the concentration at half of the fitted maximal effect; on activation: series mostly up to about 56 µM
Cellular tumor antigen p53 (Homo sapiens), sequence (P04637 whole entry, looked up): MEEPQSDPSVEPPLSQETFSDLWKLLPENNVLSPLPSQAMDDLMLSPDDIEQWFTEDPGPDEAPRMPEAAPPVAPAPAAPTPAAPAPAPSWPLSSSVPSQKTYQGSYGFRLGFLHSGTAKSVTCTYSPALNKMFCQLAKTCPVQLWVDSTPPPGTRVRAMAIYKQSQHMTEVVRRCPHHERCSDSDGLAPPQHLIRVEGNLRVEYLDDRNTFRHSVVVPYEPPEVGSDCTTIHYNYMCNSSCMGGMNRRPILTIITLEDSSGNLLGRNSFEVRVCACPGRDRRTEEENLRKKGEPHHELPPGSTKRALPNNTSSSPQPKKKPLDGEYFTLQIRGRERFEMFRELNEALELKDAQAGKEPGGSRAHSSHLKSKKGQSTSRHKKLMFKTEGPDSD
Method in brief: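 NCI-H358 cells pre-induced 24 h with 10 ng/ml doxycycline to express N-terminal eGFP-delta133p53alpha, then dosed 24 h at 37C without doxycycline; fixed, Hoechst-stained, GFP intensity by laser scanning cytometry, normalized to DMSO (0%) and 57.5 uM 5-azacytidine (100%).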

[2] = biological target: Aldehyde dehydrogenase, mitochondrial (Homo sapiens) (UniProt P05091); assay: qHTS for Inhibitors of the Aldehyde Dehydrogenase Family (ALDH2) Primary screen (AID 2061308); further: nearly all actives have a fitted effect of over 55% in size
[3] = biological target: Retinaldehyde dehydrogenase 3 (Homo sapiens) (UniProt P47895); assay: qHTS for Inhibitors of the Aldehyde Dehydrogenase Family (ALDH1A3) Primary screen (AID 2061315)

Compound | activation [1] | Potency [2] | Potency [3] | Potency [1] | activity change, negative = inhibition [2] | activity change, negative = inhibition [3]
C1=Cc2ccccc2C(=C2CCN(CCCCc3nn[nH]n3)CC2)c2ccccc21 | -3% | inactive | inactive | – | – | –
CC(=O)O[C@H]1C[C@@H](O)C(C)(C)C2C[C@@H](OC(C)=O)[C@@]3(C)C4=CCC(C(CO)CC(O)C5OC5(C)C)[C@]4(C)CCC3[C@]21C (some centres undefined) | -9.16% | inactive | inactive | – | – | –
C=C[C@H]1[C@H](O[C@@H]2O[C@H](CO)[C@@H](O)[C@H](O)[C@H]2O)OC=C2C(=O)OCC[C@]21O | -8.04% | inactive | inactive | – | – | –
Cc1nc(C#Cc2ccnc(Cl)c2)c(C)n1-c1ccc(OC(F)(F)F)cc1 | -7.16% | inactive | inactive | – | – | –
CC(C)CC1OC(=O)C2CCCN2C(=O)CCNC(=O)C(Cc2ccccc2)NC(=O)C(C(C)C)N(C)C(=O)C(C(C)C)N(C)C1=O (centres undefined) (cyclo([ξLac(3-iPr)][NMeV][NMeV]F[βAla]P); configuration not given here) | -23.7% | inactive | inactive | – | – | –
O=C(C[C@@H]1C(C(=O)O)=CO[C@@H](O[C@@H]2O[C@H](CO)[C@@H](O)[C@H](O)[C@H]2O)/C1=C\CO)OCCc1ccc(O)c(O)c1 | -14.3% | inactive | inactive | – | – | –
C=C(C(=O)O)[C@@H]1CC[C@@]2(C)CCC[C@@](C)(O)[C@@H]2C1 | 10.7% | inactive | inactive | – | – | –
CC(=O)O[C@H]1[C@H](O)C[C@@]2(C)C(CC[C@]3(C)C2CC=C2C4CC(C)(C)CC[C@]4(C(=O)O)CC[C@]23C)C1(C)C (some centres undefined) | -12.5% | inactive | inactive | – | – | –
CC(/C=C/[C@]1(O)[C@@]2(C)CO[C@@]1(C)C[C@@H](O)C2)=C\C(=O)O[C@@H]1O[C@H](CO)[C@@H](O)[C@H](O)[C@H]1O | -16.8% | inactive | inactive | – | – | –
CC(=O)OCC1OC(O[C@H]2CC[C@]34C[C@]35CC(O)[C@]3(C)[C@@H]([C@H](C)CC/C=C(\C)C(=O)O)C(O)C[C@@]3(C)C5CC[C@H]4C2(C)C)C(O)C(O)C1OC1OCC(O)C(O)C1O (some centres undefined) | -13% | inactive | inactive | – | – | –
C=C(C)C1CCC(C)C12CC(O)C1(C)OC1C2OC(=O)C(N)CCC(=O)O (centres undefined) | -6.11% | inactive | inactive | – | – | –
CCNC(=O)[C@@H]1CCCN1C(=O)[C@H](CCCN=C(N)N)NC(=O)[C@H](CC(C)C)NC(=O)[C@@H](CC(C)C)NC(=O)[C@H](Cc1ccc(O)cc1)NC(=O)[C@H](CO)NC(=O)[C@H](Cc1c[nH]c2ccccc12)NC(=O)[C@H](Cc1cnc[nH]1)NC(=O)[C@@H]1CCC(=O)N1 | 7% | inactive | inactive | – | – | –
COc1ccc2c(c1)C(=O)N(CCc1ccc(S(=O)(=O)NC(=O)NC3CCCCC3)cc1)C(=O)C2(C)C | -11.7% and 6.33% | inactive | inactive | – | – | –
C=C1CCC2[C@@](C)(C(=O)O)CCC[C@@]2(C)[C@@H]1CCc1ccoc1 (some centres undefined) | 1.79% | inactive | inactive | – | – | –
CC1=CC(=O)CC(C)(C)C1CCC(C)O[C@@H]1O[C@H](CO[C@@H]2OC[C@@H](O)[C@H](O)[C@H]2O)[C@@H](O)[C@H](O)[C@H]1O (some centres undefined) | -10.7% | inactive | inactive | – | – | –
C=C1C(=O)O[C@@H]2[C@H]1CC[C@H](C)C(CCC(=O)O)C2(C)O (some centres undefined) | – | inactive | inactive | 23.9 µM (active) | – | –
CC(=O)OC[C@@]12[C@@H](OC(C)=O)C[C@@H](C)[C@](C)([C@@H]3C[C@H]4C=CO[C@H]4O3)[C@H]1CCC[C@]21CO1 | 0% | inactive | inactive | – | – | –
CC(=O)OC1C(CO)OC(O[C@H]2[C@H](OC(=O)[C@]34CCC(C)(C)C[C@H]3C3=CCC5[C@@]6(C)CC[C@H](O[C@@H]7O[C@H](C(=O)O)[C@@H](O)[C@H](O[C@@H]8OC[C@@H](O)[C@H](O)[C@H]8O)[C@H]7O[C@@H]7O[C@H](CO)[C@H](O)[C@H](O)[C@H]7O)[C@@](C)(C=O)C6CC[C@@]5(C)[C@]3(C)C[C@H]4O)O[C@H](C)[C@H](OC3OC(C)C(OC4OCC(O)C(O)C4O)C(O)C3O)[C@@H]2O)C(O)C1O (some centres undefined) | 4.58% | – | – | – | -12.7% [at 11.2 µM] | 4.72% [at 11.2 µM]
C=CC(C)(O)CC/C=C(\C)C(=O)OC1C(O)C(CO)OC(OC(=O)C23CCC(C)(C)CC2C2=CCC4C5(C)CCC(OC6OC(COC7OCC(OC(C)=O)C(O)C7OC7OC(COC(C)=O)C(O)C(O)C7OC(C)=O)C(O)C(O)C6OC6OCC(O)C(O)C6O)C(C)(C)C5CCC4(C)C2(C)C(O)C3O)C1OC1OCC(OC2OCC(O)C(OC3OCC(O)C(O)C3O)C2O)C(O)C1O (centres undefined) | -12.2% | – | – | – | 11.4% [at 11.2 µM] | 12.6% [at 11.2 µM]
C[C@H](NC(c1cccc2[nH]c(=O)c(=O)[nH]c12)P(=O)(O)O)c1ccc(Br)cc1 (some centres undefined) | -12.3% | inactive | inactive | – | – | –
COc1c(-c2ccc(O)cc2)cc(OC)c2c1oc1cc(O)c(OC3OC(CO)C(O)C3O)cc12 (centres undefined) | 1.79% | inactive | inactive | – | – | –
CCOc1nc(NC(=O)Cc2cc(OC)ccc2OC)cc(N)c1C#N | 15% | inactive | inactive | – | – | –

Compound | activation [1] | Potency [2] | Potency [3] | Potency [1] | activity change, negative = inhibition [2] | activity change, negative = inhibition [3]
C[C@@H](Nc1cc(NS(=O)(=O)N2CCC2)nc(SCc2cccc(F)c2F)n1)[C@@H](O)CO | -20.5% | inactive | inactive | – | – | –
O=C(O)/C=C/c1ccc(-c2ccc(O)c(C34CC5CC(CC(C5)C3)C4)c2)cc1 | – | inactive | inactive | 26.9 µM (active) | – | –
CN1CCN(C(c2ccccc2)c2ccccc2)CC1 | 14.2% and -0.955% | inactive | inactive | – | – | –
C=CC(C)(C)C12C=C(OC)C(=O)N3C(C(C)C)C(=O)NC31N(OC)c1ccccc12 (centres undefined) | -9.16% | inactive | inactive | – | – | –
Nc1nc2c(c(=O)[nH]1)C[C@@H](CCc1ccc(C(=O)N[C@@H](CCC(=O)O)C(=O)O)cc1)CN2 | 8.33% | inactive | inactive | – | – | –
CC(=O)O[C@H]1C[C@@]2(C)[C@@H](C[C@@H](O)[C@H]3[C@@]4(C)CC[C@@H](O)[C@@H](C)[C@@H]4CC[C@@]32C)/C1=C(\CCC=C(C)C)C(=O)O | 9% | inactive | inactive | – | – | –
CC1(C)CC2C(O)C3=C(CC(C)(O)C2C1)C(=O)OC3 (centres undefined) | -6.87% | inactive | inactive | – | – | –
COc1ccccc1NC(=O)OCC1CCN(C(=O)OC(C)(C)C)CC1 | -5.67% | inactive | inactive | – | – | –
COC1C=C(C)C(O)(CO)C2(C)CCCC(C)(C)C12 (centres undefined) | 13% | inactive | inactive | – | – | –
CC(=O)O[C@H]1CC[C@]2(C)[C@H]3CC[C@]4(C)Oc5oc(C)cc(=O)c5C[C@H]4[C@]3(C)CC[C@H]2C1(C)C | 0% | inactive | inactive | – | – | –
CCC(C)/C=C(C)/C=C/C1=CC2=C(Cl)C(=O)C(C)(OC(C)=O)C(=O)C2=CN1C(CCC(=O)O)C(=O)O (centres undefined) | -13% | inactive | inactive | – | – | –
COC(=O)c1cc(Br)cnc1N1CCC(NC2CCCCC2)C(O)C1 (centres undefined) | -10.3% | inactive | inactive | – | – | –
Cc1ccc(Cc2c(C)nc3nc(SCC(=O)NCCN4CCNCC4)nn3c2C)cc1 | -9.67% | inactive | inactive | – | – | –
CC(=O)O[C@@H]1[C@H](O[C@@H]2O[C@@H](CO)[C@H](O)[C@H]2O)[C@@H](O[C@@H]2O[C@@H](C)[C@H](O[C@@H]3OC[C@@H](O)[C@H](O)[C@H]3O)[C@@H](O)[C@H]2O)[C@H](OC(=O)[C@]23CCC(C)(C)C[C@H]2C2=CCC4[C@@]5(C)CC[C@H](O[C@@H]6O[C@H](C(=O)O)[C@@H](O)[C@H](O)[C@H]6O[C@@H]6O[C@H](CO)[C@H](O)[C@H](O)[C@H]6O)[C@@](C)(C=O)C5CC[C@@]4(C)[C@]2(C)C[C@H]3O)O[C@@H]1C (some centres undefined) | 0.893% | – | – | – | -0.326% [at 11.2 µM] | -1.8% [at 11.2 µM]
C[C@@H]1O[C@@H](O[C@H]2[C@H](O)[C@@H](C(=O)O)O[C@@H](O[C@H]3CC[C@@]4(C)C(CC[C@]5(C)C4CC=C4C6CC(C)(C)CC[C@]6(C(=O)O)CC[C@]45C)C3(C)C)[C@@H]2O[C@@H]2OC[C@@H](O)[C@H](O)[C@H]2O)[C@H](O)[C@H](O)[C@H]1O (some centres undefined) | 2.68% | inactive | inactive | – | – | –
O=C(c1ccc(OC(F)F)c(C#Cc2ccccn2)c1)N1Cc2cccnc2C1 | 4.77% | inactive | inactive | – | – | –
C=C1CCC2C(C)(C(=O)O)CCCC2(C)C1CC/C(=C\CO)CO (centres undefined) | 3.57% | inactive | inactive | – | – | –
C=C1CCC2C(C(C)(C)O)CCC2(C)CC(O)C(=C)CCC1O (centres undefined) | -12.5% | inactive | inactive | – | – | –
COC(=O)C1=CO[C@@H](O[C@@H]2O[C@H](CO)[C@@H](O)[C@H](O)[C@H]2O)[C@H]2[C@@H]1C=C[C@]21C=C([C@H](C)OC(=O)/C=C/c2ccc(O[C@@H]3O[C@H](CO)[C@@H](O)[C@H](O)[C@H]3O)cc2)C(=O)O1 | -1.79% | inactive | inactive | – | – | –
COC(=O)C1=CO[C@@H](O[C@@H]2O[C@H](CO)[C@@H](O)[C@H](O)[C@H]2O)[C@@H]2[C@@](C)(O)[C@@H](OC(=O)/C=C/c3ccc(O)cc3)C[C@]12O | -0.763% | inactive | inactive | – | – | –
H-DPPDPDRFYGMM-NH2 | -11% | inactive | inactive | – | – | –
